Gal4-VP16 FLuc: VP16 counterscreen qHTS for inhibitors of ROR gamma transcriptional activity | Drosophila S2 Gal4-VP16 UAS-luciferase, luminescence, 20 h | 310,000 compounds, 3.5% hits | AID 2546, 2010 | Potency, µM (top dose mostly 53.6 µM), without a hit: at the top dose activity, negative = inhibition, actives largely listed as inhibitors;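 further: Gal4-VP16 expression switched on by copper sulfate through the metallothionein promoter; potency means the concentration at half of the fitted maximal effect; nearly all actives have a fitted effect of over 50% in size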
IL1B secr inh: qHTS for Inhibitors of Inflammasome Signaling: IL-1-beta AlphaLISA Primary Screen | AID 743279, 2014 | THP-1 LPS/ATP IL-1B secretion, AlphaLISA, 16 h; stronger effect = lower value | activity change, % at 57.5 µM | 360,000 compounds, 4.7% hits; in the data active means activity change below about -50%; inconclusive means mostly about -30% to -49%
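THP-1 cells pretreated 1 hr with compounds (up to 57.5 uM final), then stimulated with LPS (250 ng/mL final) plus ATP (1.25 mM final); secreted IL-1B measured by AlphaLISA after 16 hr, decreased signal indicating inhibition.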
TDP1 cell CPT: qHTS for Inhibitors of human tyrosyl-DNA phosphodiesterase 1 (TDP1): qHTS in cells in presence of CPT; chicken DT40 Tdp1-/-;hTDP1 cells + 20 nM CPT, ATP luminescence, 48 h; Potency, µM (highest dose often 46.2 µM), for the others: top-dose activity change, negative = growth inhibition, actives largely listed as inhibitors; 420,000 compounds, 12% hits; further: potency means the concentration at half of the fitted maximal effect; nearly all actives have a fitted effect of over 55% in size
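Chicken DT40 Tdp1-/- cells stably complemented with human TDP1 were seeded at 400 cells/well in medium containing 20 nM camptothecin, exposed to pin-transferred compounds, and grown at 37 °C for at least 48 hr. Viability was read as ATP luminescence.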
RORgamma inh: qHTS for inhibitors of ROR gamma transcriptional activity; Nuclear receptor ROR-gamma (Mus musculus), P51450; Drosophila S2 Gal4-RORgamma UAS-luciferase reporter, 20 h; Potency, µM (titrated, usually from 53.6 µM), for inactives: top-dose activity change, negative = inhibition, usual class: inhibitors; 310,000 compounds, 5.4% hits; AID 2551, 2010; further: potency means the concentration at half of the fitted maximal effect; nearly all actives have a fitted effect of over 60% in size
Target sequence (P51450 whole entry, looked up, the tested form may be a part): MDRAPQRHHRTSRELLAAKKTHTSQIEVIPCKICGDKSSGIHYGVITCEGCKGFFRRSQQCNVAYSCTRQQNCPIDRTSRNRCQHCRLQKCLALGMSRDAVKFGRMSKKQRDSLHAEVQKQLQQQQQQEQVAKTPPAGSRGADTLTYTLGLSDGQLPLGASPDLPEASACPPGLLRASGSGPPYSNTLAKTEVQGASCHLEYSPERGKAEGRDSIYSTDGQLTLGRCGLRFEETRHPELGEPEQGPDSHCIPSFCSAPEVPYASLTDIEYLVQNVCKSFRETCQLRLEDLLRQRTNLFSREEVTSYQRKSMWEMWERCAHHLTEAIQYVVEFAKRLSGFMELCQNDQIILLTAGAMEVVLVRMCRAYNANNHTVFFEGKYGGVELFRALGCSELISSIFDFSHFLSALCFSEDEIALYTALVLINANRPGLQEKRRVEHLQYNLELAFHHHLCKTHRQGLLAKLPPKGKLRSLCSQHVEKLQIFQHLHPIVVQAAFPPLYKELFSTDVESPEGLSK
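Read-out: Photinus luciferase luminescence; inhibitors lower reporter signal. Insect Schneider cells with Gal4-ROR gamma fusion under metallothionein promoter, UAS reporter; 700 uM final copper sulfate induction, 20 hr, ambient temperature.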
ELG1 DNA repair: qHTS screen for small molecules that inhibit ELG1-dependent DNA repair in human embryonic kidney (HEK293T) cells expressing luciferase-tagged ELG1 | HEK293T ELG1-luciferase reporter, luminescence, 16 h; DNA damage induced by 5-fluorouridine | Potency, µM (titrated, usually from 46.1 µM), without a hit: top-dose activity change, negative = inhibition, most hits filed as inhibitors | 330,000 compounds, 2.3% hits | AID 504467, 2011; further: potency means the concentration at half of the fitted maximal effect; nearly all actives have a fitted effect of over 55% in size
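Reporter activity after DNA damage by 5-fluorouridine is monitored. Compound-treated cells incubate 16 hr at 37 °C, then ONE-Glo is added for 30 min before luminescence reading.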
DT40 TDP1 no CPT: qHTS for Inhibitors of human tyrosyl-DNA phosphodiesterase 1 (TDP1): qHTS in cells in absence of CPT; DT40 Tdp1-/- hTDP1 cells, no CPT, ATP luminescence, 48 h; Potency, µM (doses to about 46.2 µM), inactives show at the highest dose activity change, negative = growth inhibition, hits mostly inhibitors; 420,000 compounds, 15% hits; AID 686978, 2013; further: potency means the concentration at half of the fitted maximal effect; nearly all actives have a fitted effect of over 55% in size
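Stably hTDP1-transfected Tdp1-null chicken DT40 cells were treated with library compounds minus camptothecin and grown for at least 48 hr at 37 °C, after which cellular ATP was quantified by luminescence.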
Active calls of the source: *; i = inactive; ? = inconclusive; nt = no result given; [ ] = dose if it differs, or a comment. Only some compounds are listed: those with a hit (about 21% of all), similar ones and a draw of the others. Unless noted, the call rests on the fitted dose curve; in most records, active means well fitted curve in the direction sought with a large enough effect; inconclusive means small, poorly fitted or top-dose-only effect, or another doubt; inactive means no such curve, though single readings can be large; an effect the other way counts as inactive or inconclusive. On the % scale 0 is the no-effect control and ±100 the full control effect.

SMILES	Gal4-VP16 FLuc	IL1B secr inh	TDP1 cell CPT	RORgamma inh	ELG1 DNA repair	DT40 TDP1 no CPT
COc1ccc(NC(=O)c2ccc3ccccc3n2)cc1S(=O)(=O)Nc1ccccc1Cl	-25%	9	?	35%[10 µM]	-23%	23µM*
Oc1ccccc1C1CC(c2cccs2)=NC(c2ccc(Cl)cc2)N1 (stereo not drawn)	18%	?	21µM*	?	-11%	4.1µM*
O=C(c1c(F)cccc1F)N(Cc1ccccn1)C1CCCC1	nt	5	18µM*	-2%[0.365 µM]	-2%	4.6µM*
COCCCNC(=O)c1cnn(-c2ncc3c(n2)-c2ccccc2CCC3)c1C	nt	nt	-5%[9.04 µM]	nt	nt	-22%
NC(Cc1ccc(Cl)cc1)c1csc(NC(=O)NCCc2ccccc2)n1 (stereo not drawn)	nt	-8	23µM*	nt	nt	?
O=C(O)c1cc2[nH]c3c(c2cc1Cl)CCCC3	-2%	-4	10%	20%	-18%	7%
COCc1cc(=O)[nH]c(/N=C(\N)Nc2ccc(Oc3ccccc3)cc2)n1	-13%	32	-23%	?	-9%	?
Cc1ccc(/C=N\NC(=O)C2CN(S(=O)(=O)c3ccccc3)CCN2S(=O)(=O)c2ccccc2)cc1 (stereo not drawn)	8%	-5	?	18%	-20%	18µM*
CCCCN1C(=O)CN(C2CCCCCC2)C(=O)C1c1ccc(OCCC)c(OC)c1 (stereo not drawn)	nt	nt	12µM*	nt	nt	?
CN1C(=O)/C(=C/c2cccc(Cl)c2)Sc2ccc(C(=O)N3CCCC3)cc21	-6%	-2	?	23%	?	?
O=C(CSc1cn(CCNC(=O)c2ccc3ccccc3c2)c2ccccc12)NCc1ccco1	1%	?	16µM*	-38%	23µM*	?
Cn1cccc1/C=C1\SC(=Nc2ccc(O)cc2)NC1=O	7%	132	0.041µM*	2%	?	0.023µM*
O=C1c2ccccc2C(=O)c2c1ccc(O)c2O	-10%	-12	-7%	-35%	nt	-18%
COc1ccc(C(=O)c2ccc(N(C)C)cc2)c(OC)c1	-3%	-9	3.2µM*	-14%	?	2.8µM*
COC(=O)[C@@H]1CCCN1S(=O)(=O)Cc1ccccc1	nt	nt	-30%	nt	nt	-6%
CCOC(=O)c1cc(-c2ccc(F)cc2)nc2c1c(=O)[nH]c(=O)n2Cc1ccccc1	-8%	14	?	-4%	29%	?
Cc1ccc(S(=O)(=O)CC(=O)N2CCN(c3ccc(F)cc3)CC2)cc1	?	0	-8%	30%	-5%	-25%
O=S(=O)(NCCc1nnc2ccc(SCc3ccc(C(F)(F)F)cc3)nn12)c1ccccc1	nt	nt	15µM*	nt	nt	?
CC(OC(=O)c1ccc2ncsc2c1)C(=O)NC1CCCCC1C (stereo not drawn)	nt	11	-12%	nt	9%	?
C[n+]1cn(CC(O)COCc2ccccc2)c2ccccc21 (stereo not drawn)	-2%	-3	?	-28%	-3%	?
CSCC[C@H](NC(=O)[C@@H]1Cc2ccccc2CN1)C(=O)Nc1ccc2c(c1)OCO2	-11%	-9	-28%	-1%	?	13%
CCN(Cc1nc2ccccc2c(=O)[nH]1)Cc1nc2cc(OC)c(OC)cc2c(=O)[nH]1	2.2µM*	-21	-7%	1.3µM*	?	?
COc1cc(OC)c2c(c1C(CCN1CCN(c3ccccc3)CC1)c1ccc(N(C)C)cc1)OC(=O)CC2c1ccc(N(C)C)cc1 (stereo not drawn)	-6%	nt	nt	7%	nt	nt
CC(C)Oc1cccc(C(=O)NC(=S)Nc2ccc(Cl)c(C(=O)O)c2)c1	?	33	3%	-24%	10%	-2%
Nn1c(-c2ccc(F)cc2)nc2ccccc2c1=O	-18%	?	2%	0%	-17%	0%
SMILES	Gal4-VP16 FLuc	IL1B secr inh	TDP1 cell CPT	RORgamma inh	ELG1 DNA repair	DT40 TDP1 no CPT
O=C(/C(=C/c1ccccc1)n1cncn1)c1ccc(Cl)cc1Cl	?	-100*	6%	24%	20%	?
COC(=O)CC1COc2ccccc2N1S(=O)(=O)c1ccc(OC)cc1 (stereo not drawn)	5%	25	3.7µM*	4%	?	5.2µM*
COc1ccccc1CCC(=O)Nc1nccs1	17%	-6	-17%	-6%	25%	?
CNc1ccc2ncc(-c3ccccc3NC(C)=O)n2n1	nt	20	-14%	nt	nt	-7%
Cn1c(Cn2nnc3ccccc32)nnc1SCC(=O)N1c2ccccc2CCc2ccccc21	-10%	-13	23µM*	?	?	?
CCC1C(=O)CC(c2ccc([N+](=O)[O-])cc2)NC1c1ccc([N+](=O)[O-])cc1 (stereo not drawn)	-3%	-100*	?	?	-19%	?
O=C(Nc1ccc(F)cc1)c1nc2c(nnn2Cc2cccc3ccccc23)c(=O)[nH]1	0%	-98*	?	19%	-5%	15µM*
CCC/C=C/c1ccc(CN2C(C)C(=O)N(Cc3cn(CCC4OCCO4)nn3)CCS2(=O)=O)cc1 (stereo not drawn)	nt	10	?	nt	nt	15µM*
CC(=Nc1ccc(C)cc1C)c1sc2ccccc2c1O	?	-8	?	-27%	?	18µM*
CC(C)c1ccc(OCC(O)CNC(C)c2ccccc2)cc1 (stereo not drawn)	-9%	-85*	16µM*	?	-1%	16µM*
Cc1ccccc1-c1nn(-c2ccc(F)cc2F)cc1CNCC(C)O (stereo not drawn)	1%	-19	-28%	2%	-2%	?
CC(C)(C)c1csc(NC(=O)c2ccncc2)n1	?	19	?	35%	?	21µM*
CCOC(=O)Cn1nc(/C=C/c2ccc(C)cc2)ccc1=O	6%	-28	?	33%	17%	23µM*
Cc1cc(CSc2ccc(Cl)cc2)ccc1N	nt	?	2%	nt	nt	-14%
COc1ccc(Sc2nc(-c3ccccn3)ncc2OC)cc1	8.9µM*	25	2.9µM*	2.2µM*	15µM*	3.3µM*
Cc1ccc2c(c1)C(c1ccc(F)cc1)N(C(=O)C1CC1)CC(=O)N2 (stereo not drawn)	1%	23	-21%	44%	3%	?
CC1(C)C2CC=C(/C=N/NC(=O)c3ccc(O)cc3)C1C2 (stereo not drawn)	-15%	-54*	5%	-16%	15%	-19%
N#Cc1cc2c(nc1SCC(=O)Nc1sc3c(c1C#N)CCC3)CCCCC2	-6%	-8	?	-28%	19%	-21%
CCN(CC)C(=O)[C@H]1C[C@H](CC(=O)NC/C=C(\C)CCC=C(C)C)C(=O)N2CCc3c([nH]c4ccc(Cl)cc34)[C@]12C	nt	-4	?	nt	-12%	?
COc1cccc(NC(=O)c2c(C)oc3nc(C)nc(N4CCCC4)c23)c1	nt	nt	2%	nt	nt	-12%

Assay outcomes: PubChem BioAssay, National Center for Advancing Translational Sciences (NCATS)
